# High-throughput results: PubChem BioAssay, Broad Institute
# Shown is part of a subset that was picked to be rich in hits.
# IDE exosite FP – insulin-degrading enzyme (human) exo-site inhibition; purified IDE, FL-6b probe fluorescence polarization; active compounds read low; z-score at 20 µM; hit rate 6.3% among 17,000;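 active = z-score of -3 or lower, meaning strong loss of probe binding signal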;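 note: His-tagged human IDE residues 42-1019 made in E. coli with 30 nM FL-6b probe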
# Active calls of the source: *.
SMILES,IDE exosite FP
CCS(=O)(=O)N1CC(=O)N2[C@H](CO)[C@@H](c3ccc(-c4ccccc4C)cc3)[C@@H]2C1,-15.8*
O=C(C1CCOCC1)N1CC(=O)N2[C@H](CO)[C@@H](c3ccc(Br)cc3)[C@H]2C1,0.54
CCS(=O)(=O)N1CC(=O)N2[C@H](CO)[C@@H](c3ccc(C#CCC(C)C)cc3)[C@@H]2C1,1.16
CN1CCCCN2[C@H](CO)[C@H](c3ccc(-c4ccccc4)cc3)[C@H]2C1,4.31
COc1cccc(NC(=O)Nc2ccc3c(c2)C(=O)N(C)C[C@@H](OC)[C@@H](C)CN[C@H](C)CO3)c1,-0.955
O=C(C[C@@H]1C[C@H]2c3cc(NC(=O)c4ccc5c(c4)OCO5)ccc3O[C@H]2[C@H](CO)O1)NCc1ccc(Oc2ccccc2)cc1,-1.02
CO[C@@H]1CC[C@@H]2CCN(C)C(=O)CC3(CCCCC3)CN(C)C(=O)c3cccc(C#N)c3OC[C@@H]1O2,0.531
CCCNC(=O)N1[C@@H](CO)[C@@H](c2ccc(-c3ccccc3)cc2)[C@@H]1CNC(C)=O,0.866
N#C[C@H]1[C@@H](c2ccccc2-c2cccc(F)c2)[C@H](CO)N1S(=O)(=O)c1cccc(F)c1,-0.621
O=C(C[C@@H]1CC[C@H]2[C@@H](COC[C@@H](O)CN2Cc2cc(F)ccc2F)O1)NCc1ccc(Oc2ccccc2)cc1,0.185
CCC(=O)N1CC(=O)N2[C@@H](CO)[C@H](c3ccc(C#Cc4cccc(F)c4)cc3)[C@@H]2C1,-0.847
Cc1ccccc1-c1ccc([C@H]2[C@H]3CN(CC4CCOCC4)CCCCN3[C@H]2CO)cc1,-6.86*
Cc1ccc(-c2ccc([C@H]3[C@H]4CN(C(=O)CN5CCOCC5)CC(=O)N4[C@H]3CO)cc2)cc1,0.399
O=C1N[C@H](c2ccccc2)COCc2cn(nn2)CC[C@H]1Cc1ccc(C(F)(F)F)cc1,0.567
COc1cccc(C#Cc2ccc([C@H]3[C@H]4CN(C(=O)Cc5cccnc5)CC(=O)N4[C@H]3CO)cc2)c1,-4.07*
N#Cc1ccc(-c2ccc([C@@H]3[C@@H]4CN(S(=O)(=O)Cc5ccccc5)C[C@H]3N4)cc2)cc1,-0.716
CCC(=O)N1[C@H](CO)[C@H](c2ccc(-c3cccc(F)c3)cc2)[C@@H]1CN(C)C(C)=O,1.63
Cc1ccc(S(=O)(=O)N(C)C[C@@H]2OCCCC[C@H](C)Oc3ccc(NC(=O)c4ccncc4)cc3C(=O)N([C@@H](C)CO)C[C@H]2C)cc1,1.72
CO[C@H](C(=O)N(C)C[C@H]1OCc2ccccc2-c2ccccc2C(=O)N([C@@H](C)CO)C[C@H]1C)c1ccccc1,-0.92
COc1ccccc1C#Cc1ccc([C@H]2[C@@H](C#N)N(C(=O)C3CCC3)[C@H]2CO)cc1,-4.87*
Cc1cccc(-c2ccc([C@H]3[C@@H](CO)N4CCCCN(CCC(F)(F)F)C[C@H]34)cc2)c1,-3.62*
CCC(=O)N1CCCCN2[C@H](CO)[C@H](c3ccc(C#Cc4ccccc4)cc3)[C@H]2C1,-4.71*
N#Cc1ccc(-c2ccc([C@@H]3[C@H](CO)N4C(=O)CNC[C@@H]34)cc2)cc1,-1.39
COc1cccc(NC(=O)Nc2ccc3c(c2)C(=O)N(C)C[C@H](OC)[C@H](C)CN[C@H](C)CO3)c1,1.65
O=C(C1CCC1)N1C[C@@H]2N[C@H](C1)C2c1ccc(-c2cccc(F)c2)cc1 (stereo not given in full),1.03
SMILES,IDE exosite FP
COc1cccc(-c2ccc([C@@H]3[C@H]4CNCC(=O)N4[C@H]3CO)cc2)c1,-2.3
COc1ccc(C[C@@H]2CCn3nncc3COC[C@H](CC(C)C)NC2=O)cc1,0.217
COc1ccc2c3c(n(C)c2c1)[C@H](CO)N(C)CC31CN(C(=O)Nc2c(C)noc2C)C1,0.533
CCC(=O)N1CC(=O)N2[C@H](CO)[C@H](c3ccc(-c4ccccc4F)cc3)[C@H]2C1,-7.42*
C[C@@H]1CCCCO[C@H](CN(C)S(=O)(=O)c2cn(C)cn2)[C@@H](C)CN([C@@H](C)CO)C(=O)c2cc(N(C)C)ccc2O1,0.98
O=C(C1CCOCC1)N1C[C@@H]2N[C@H](C1)C2c1ccc(-c2cccc(F)c2)cc1 (stereo not given in full),4.19
COc1ccc(C[C@@H]2CCn3cc(nn3)COC[C@H](C)NC2=O)cc1,0.912
O=C(Nc1cc(F)ccc1F)N1CC(=O)N2[C@H](C1)[C@H](c1ccc(-c3ccccc3)cc1)[C@@H]2CO,-0.216
O=C(c1ccc(F)cc1)N1CC(=O)N2[C@H](CO)[C@H](c3ccc(C#CC4CCCCC4)cc3)[C@@H]2C1,4.2
O=C(NC[C@H]1N[C@H](CO)[C@H]1c1ccc(-c2ccccc2F)cc1)c1ccccn1,-4.68*
CCC(=O)N1CC(=O)N2[C@H](CO)[C@@H](c3ccc(-c4ccncc4)cc3)[C@H]2C1,1.02
CO[C@@H]1CC[C@@H]2CCOc3c(C#N)cccc3C(=O)N(C)C[C@H](c3ccccc3)CC(=O)N(C)C[C@H]1O2,-1.26
O=C(Nc1cccc(Cl)c1)N1[C@@H]2CNC[C@H]1C2c1ccc(/C=C/c2ccccc2)cc1 (stereo not given in full),-0.287
O=C(Nc1ccccc1)N1CCCCN2[C@H](C1)[C@@H](c1ccc(C#CC3CC3)cc1)[C@@H]2CO,-1.1
CCCNC(=O)N1[C@@H]2CNC[C@H]1C2c1ccc(/C=C/c2ccccc2)cc1 (stereo not given in full),-7.49*
